Screens from PubChem BioAssay.
An excerpt weighted towards active compounds, which were near 3.6% of everything screened.
bCat KO growth: primary screen for growth suppressors in beta-catenin knockout HCT116 cells (colon tumor, human); HCT116 beta-catenin knockout viability, CellTiter-Glo, 60 h; active compounds read low; viability, % at 10 µM; 1.5% of 140,000 active; AID 818, 2007;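 active = viability at or under a set limit, the compound median less 4 SD, cut at about 6% in these data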;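 also: 0% = Hyamine 1622 control at 20 µM and 100% = untreated cell control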
hDAT+cocaine: changed hDAT dopamine uptake under cocaine IC80, either direction, primary screen, cocaine antagonist project, cell-based, LLC-PK1 hDAT, [14C]-dopamine uptake, MLSMR; B-score at 10 µM; Sodium-dependent dopamine transporter (Homo sapiens), Q01959; 1.3% of 110,000 active; AID 449768, 2010; LLC-PK1 hDAT cells, [14C]-dopamine uptake with cocaine IC80; actives deviate in either direction;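 active = Z score or B-score, a plate-position-corrected score, falls beyond the plate's 99.7% confidence bounds, in either direction; inactive = both scores lie inside the 99.7% bounds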;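 also: scored against the spread of the other compound wells on the same plate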
Target sequence (Q01959 whole entry, looked up): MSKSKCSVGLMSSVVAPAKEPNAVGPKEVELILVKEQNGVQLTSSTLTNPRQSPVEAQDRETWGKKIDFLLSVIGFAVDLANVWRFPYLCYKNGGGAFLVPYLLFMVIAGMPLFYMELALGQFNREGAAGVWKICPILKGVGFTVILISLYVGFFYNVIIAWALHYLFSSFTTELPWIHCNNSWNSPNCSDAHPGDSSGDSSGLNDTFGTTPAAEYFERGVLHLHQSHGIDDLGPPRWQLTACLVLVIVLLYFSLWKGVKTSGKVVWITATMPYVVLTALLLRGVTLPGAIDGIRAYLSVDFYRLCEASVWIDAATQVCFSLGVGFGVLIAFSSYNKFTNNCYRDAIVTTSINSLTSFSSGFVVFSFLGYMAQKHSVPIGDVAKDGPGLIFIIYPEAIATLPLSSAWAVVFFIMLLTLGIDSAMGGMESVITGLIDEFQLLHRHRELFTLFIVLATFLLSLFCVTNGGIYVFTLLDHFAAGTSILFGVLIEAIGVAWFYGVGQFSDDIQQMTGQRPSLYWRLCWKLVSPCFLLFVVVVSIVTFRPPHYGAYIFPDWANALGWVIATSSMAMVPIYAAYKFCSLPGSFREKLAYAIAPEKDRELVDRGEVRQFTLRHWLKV
PTEN del growth: growth suppression of PTEN-null HCT116, primary screen, cell-based, CellTiter-Glo; viability, % at 10 µM; HCT116 PTEN-null viability, 60 h; active compounds read low; 1.2% of 140,000 active;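 active = viability at or below a set limit, 4 SD under the median of all tested compounds, cut at about 3.7% in these data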;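 also: PTEN knockout HCT116 line with beta catenin targeted HCT116 as companion control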
WT yeast gro inh: growth inhibition of WT strain, primary screen, mitochondrial fusion inhibitor project, WT and mutant strains, chemical genetic; mitochondrial fusion phenotypic screen; inhibition, % at 10 µM; 2.1% of 190,000 active; in the data active = inhibition above about 58%; tested in S. cerevisiae
* hit, by the source's call; · = not tested or not shown.

SMILES | bCat KO growth | hDAT+cocaine | PTEN del growth | WT yeast gro inh
Cc1cc(C)c(S(=O)(=O)Nc2ccc3c(c2)CCC3)c(C)c1 | 44 | · | 35 | 77*
O=C1N=c2ccccc2=C1c1c(O)n(-c2cccc(F)c2)[nH]c1=O | 94 | · | 95 | 0
N#CC(C#N)=C1C=CC=CN1/C(=C\c1ccco1)C(=O)c1ccc(Br)cc1 | 6 | · | 4 | 71*
COCc1cc(CN2CCCC2)c(O)c2ncccc12 | 6 | 1.2 | 5 | 3
COc1ccc(C(=O)N(NC(=O)Oc2ccccc2)C(C)(C)C)cc1 | 97 | · | 101 | 2
Cn1ncc(Cl)c(Oc2ccc(Cl)cc2)c1=O | 62 | · | 77 | -4
CCNC(=O)CSc1nnc(-c2ccccc2Br)n1-c1cccc(C(F)(F)F)c1 | 90 | · | 79 | -6
CCC1=NN2C(=N)/C(=C\c3cccn3-c3c(C)cccc3C)C(=O)N=C2S1 | · | · | · | 55
Clc1ccc(/C=N/N2CCN(Cc3ccccc3Cl)CC2)cc1 | · | · | · | 66*
O=C1c2cccnc2C(=O)N1CNc1ccc(Cl)cc1 | · | · | · | 4
COc1ccc(CSCCNC(=S)Nc2ccccc2)cc1Cl | · | · | · | 77*
Cc1cc(/C=N\NC(=O)CC(=O)NC2CCCCC2)c(C)n1-c1ccc(Cl)c(Cl)c1 | 92 | -3.7* | 86 | 15
COc1ccc(-c2nc3n(c(=O)c2C#N)CCCS3)cc1 | 99 | -0.68 | 97 | 75*
CC1=C(N2CCCCC2)CCC1=O | · | 0.39 | · | ·
CCc1ccc(C(=O)N2CCCC2)s1 | 99 | 0.037 | 104 | 0
CCOC(=O)/C=C/C(=O)Nc1ccc(S(=O)(=O)N(C)c2ccccc2)cc1 | · | · | · | -26
CC/C(C)=N/Nc1cccc([N+](=O)[O-])c1 | 99 | · | 98 | 67*
CC(C)C(=O)NC(c1ccco1)c1ccc2cccnc2c1O (centres undefined) | 3.5* | -0.81 | 2.0* | -10
CCOC(=O)CSc1nnc2n(C3CCCCC3)c(=O)c3c4c(sc3n12)CCCC4 | 95 | 0.11 | 104 | 1
CC1CN(Cc2ccccc2)c2ccccc2NC1=S (centres undefined) | 80 | · | 82 | 67*
Cc1c2cc(O)c(=O)cc-2oc2cc(O)c(O)cc12 | 80 | -0.23 | 76 | 36
Cc1ccc(N=Cc2c(O)n(-c3ccc4c(c3)OCO4)c(=O)c3ccccc23)cc1 | 48 | 0.07 | 8 | 73*
Fc1cccc(Cn2cc(C(=S)N3CCOCC3)c3ccccc32)c1 | · | · | · | 25
O=C(/C=C/c1cccs1)N1CCC2(CC1)Oc1ccc(Cl)cc1C(=O)C21CC(c2ccccc2)=NO1 (centres undefined) | · | 0.012 | · | ·
Cn1c(=O)c(C(=O)Nc2ncccc2O)c(O)c2ccccc21 | 82 | 2.2* | 94 | -4
SMILES | bCat KO growth | hDAT+cocaine | PTEN del growth | WT yeast gro inh
O=C(N/N=C/c1cccc([N+](=O)[O-])c1)c1cc2ccccc2o1 | 3.8* | · | 2.2* | 2
C/C(=N\NC(=O)c1ccc(Cl)c(Cl)c1)c1ccc(Br)s1 | 6.1* | · | 3.6* | 51
CCOC(=O)C1=C(C)N(CCCC(=O)O)C(=O)NC1C(CC)CC (centres undefined) | · | -0.099 | · | ·
COc1cc(/C=C/C(=O)c2cccc([N+](=O)[O-])c2)cc(OC)c1OC | 2.1* | · | 1.4* | 23
CCCn1nc2cc(C(=O)NCc3ccc(C)cc3)ccc2c1OCC | 79 | 0.83 | 99 | 2
Cc1cc(C(=O)N/N=C/c2cccc([N+](=O)[O-])c2)c(C)o1 | 82 | 0.89 | 90 | 3
CC(C)c1ccc(NC(=O)COC(=O)COc2ccccc2)cc1 | 92 | · | 96 | -3
CCOC(=O)Cn1ncn(-c2ccc(OC(F)(F)F)cc2)c1=O | · | · | · | 5
CCOC(=O)N1CCN(C(=O)c2cnn3c(C(F)F)cc(-c4ccc(C)cc4)nc23)CC1 | 72 | -0.28 | 87 | 3
CCC1CCCCN1c1cc(C)nc2cc(-c3cccc(C)c3)nn12 (centres undefined) | 68 | -0.08 | 60 | 89*
O=C(NCCc1ccc(Cl)cc1)c1ncn[nH]1 | 102 | -0.41 | 102 | 91*
O=C1c2cccnc2C(Nc2ccc(Br)cc2Br)N1Cc1cccs1 (centres undefined) | · | · | · | -20
CC(=O)Nc1ccc(S(=O)(=O)N(C)Cc2ccccc2)cc1 | · | · | · | -9
O=C(CSc1nnc(-c2ccco2)n1Cc1ccccc1)c1ccccc1 | 92 | 3.4* | 83 | -11
CCS(=O)(=O)c1ccc2c(c1)N(S(=O)(=O)c1ccc(Cl)cc1)CC(C(=O)O)O2 (centres undefined) | · | · | · | -7
CC(=O)NS(=O)(=O)c1ccc(NC(=O)C2c3ccccc3Oc3ccccc32)cc1 | 83 | · | 92 | -4
Nc1nc(Cl)cc(N2CCCC2)n1 | · | · | · | -18
CC(=O)NC1C(OCc2ccccc2)OC2COC(c3ccccc3)OC2C1OCC(=O)O (centres undefined) | · | · | · | -12
COc1ccc(COc2cc(-c3cccc(OC)c3)nc3ccc(NC(=O)c4cccnc4)cc23)cc1 | 34 | 2.7* | 33 | 18
COc1ccc(C(=O)N2CCC(n3c(C)nc4cc(F)ccc43)CC2)cc1OC | 89 | 2.8* | 100 | -13
Cc1ccc(C(=O)NC(=S)/C=C2\N(C)c3ccccc3C2(C)C)cc1 | 71 | · | 80 | 67*
COc1ccc(OC)c(-c2cc(C(=O)Nc3ccc(F)cc3F)no2)c1 | · | · | · | 9
Nc1nc2ccccc2nc1N | 97 | -8* | 108 | 8
C=CCn1c(SCc2csc(-c3ccc(C)cc3)n2)nnc1-c1ccccc1OC | 10 | · | 13 | 81*
C[C@@H]1CN(Cc2nc(-c3cnccn3)no2)C[C@H](C)O1 | · | · | · | -13
SMILES | bCat KO growth | hDAT+cocaine | PTEN del growth | WT yeast gro inh
O=C(Nc1ccc(Cl)c(Cl)c1)c1cccc(S(=O)(=O)NCc2cccnc2)c1 | 15 | · | 16 | 76*
CCOC(=O)CSc1nnc(CSc2nc3sc4c(c3c(=O)[nH]2)CCCC4)n1-c1ccccc1 | 94 | 1.9* | 103 | 7
C#CCSc1nc(N)c2c(n1)OC(N)=C(C#N)C2c1cccnc1 (centres undefined) | · | · | · | 3
COc1cccc2sc(NN)nc12 | · | · | · | 20
CNC(=O)/C(C#N)=C/c1c(N(Cc2ccccc2)Cc2ccccc2)nc2ccccn2c1=O | 66 | · | 62 | 9
O=C(CSc1nnc(-c2ccccc2O)o1)Oc1ccc(Br)cc1 | 104 | -0.00086 | 105 | -8
COc1ccc(NC(=O)COC(=O)CCNS(=O)(=O)c2ccccc2)cc1OC | · | · | · | -11
COc1ccccc1OCC(=O)N/N=C/C=C/c1ccc([N+](=O)[O-])o1 | 3.2* | · | 2.6* | 7
